# Pf Dd2 growth – blocks in vitro growth of P. falciparum Dd2; P. falciparum Dd2 growth, SYBR Green, 72 h; 4.3% of 120,000 active; Potency, µM (titrated, usually from 28.9 µM), for the others: top-dose activity, negative = inhibition, most hits filed as inhibitors; AID 1347417; active = well fitted inhibition curve with a large enough effect;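 note: plate controls were DMSO vehicle for no effect and reference drug for full effect; nearly all actives have a fitted effect of over 65% in size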
#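 Infected erythrocytes (Dd2, 0.3% parasitemia, 2.5% hematocrit final) are added to compound in RPMI-1640/Albumax II medium, grown 72 h at 37C in low oxygen, then lysed with saponin/Triton-X containing SYBR Green and read by fluorescence.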
# * = called active by the depositor; i = inactive; [ ] = remark or other dose. The entries come from a sample that favours hits as a whole. Potency is the fitted concentration of half-maximal effect.
SMILES,Pf Dd2 growth
COc1ccc(-c2ccc3c(c2)C(=O)N2CCN(C(=O)CC(C)(C)C)C[C@@H]2C(=O)N3)cc1,i
CC(=O)N1CCC(C(=O)N2CC(c3nc(CCOc4cccc(C)c4)no3)C2)CC1,17%
CN1CC(=O)N(C2CCC2)Cc2c(NCCO)ncnc21,-5%[44.1 µM]
Cc1ccccc1Cn1c(SCc2ccc(C(=O)NC3CCCCC3)cc2)nc2ccncc21,-17%
N#Cc1cccc(NC(=S)O[C@@H]2CO[C@H]3[C@@H]2OC[C@@H]3n2nnnc2SCc2ccco2)c1,-8%
CC(=O)N1CCC([C@@H]2CN(C(=O)COc3ccccc3)C[C@H]2CO)CC1,i
O=C(c1cccc(C(F)(F)F)c1)N1CCC(c2nn(-c3ccc(Cl)cc3)c(=O)[nH]2)CC1,i
Cc1cc(CN2CCC3(C2)C(=O)N(Cc2ccccc2)c2ccccc23)no1 (centres undefined),-23%
COc1cc(CN2CC=C(C)CC2)ccc1OCC(O)CN1CCSCC1 (centres undefined),-14%
CCn1nc(C2CCOCC2)nc1C1(c2ccccc2)CC1,5%
COc1cccc(-c2nc(C3CC(=O)N(C4CCCCC4)C3)no2)c1 (centres undefined),39%
CCCOC(=O)c1c(NC(=O)C(C)Sc2nc(-c3ccccc3)cc(C(F)(F)F)n2)sc(C(=O)N(C)C)c1C (centres undefined),1.1µM*
COC(=O)c1ccc2c(c1)N(Cc1ccc(Cl)cc1)C(=O)c1ccccc1S2,24%
CN(C)C(=O)CN1CCCC(N2CCN(c3cccc(C(F)(F)F)c3)CC2)C1 (centres undefined),-9%
COc1ccc(-c2nc(C(C)C)nc3c2CCN(C(=O)c2ccc(F)cc2)CC3)cc1,11µM*
Cc1ccc(-n2ncc(C(=O)N3CCCCC3)c2C2CCN(C(=O)OC(C)(C)C)CC2)cc1C,-5%
Cc1noc([C@@H]2CC(F)(F)CN2C(=O)c2cc(C)oc2C)n1,-28%
c1c(-c2nc(C3CCOC3)no2)sc2c1CCCC2 (centres undefined),-5%
CNC(=O)[C@H]1C[C@H](Oc2ccccc2)CN1S(=O)(=O)c1cn(C)cn1,-2%
C=CCOC(=O)C1=C(C)N=C2SC=C(CC(=O)N3CCCC3)N2C1c1cccc(OC)c1OC (centres undefined),5µM*
O=C(O)CCC(=O)N1CCC2(Cc3ccccc3N(C(=O)c3ccc(Cl)cc3)C2)C1 (centres undefined),i
CCN(CC)CC[C@H]1CN(C(=O)c2ccnc(Cl)c2)CC[C@H]1CC(=O)O,4%[44.1 µM]
COc1ccccc1NC(=O)c1ccccc1NC(=O)c1ccccc1,-1%
Cc1ccc(NC(=O)Nc2nc3c(s2)CCCCCC3)cc1C,-19%
CNC(=O)[C@@H]1C[C@H](Oc2cccnc2)CN1C(=O)CCc1c[nH]c2ccccc12,-12%
SMILES,Pf Dd2 growth
Cn1cnc(S(=O)(=O)N2CCCN(CC3CCCCC3)CCNC(=O)CC2c2ccccc2)c1 (centres undefined),i
CCCC1=Nc2cc(C(=O)NCc3ccccc3)ccc2Sc2ccccc21,11µM*
COc1ccc(CNC(=O)CCc2conc2-c2ccc(C)cc2)cc1,-3%
Fc1ccccc1N1CCN(Cc2nnc(-c3ccc4c(c3)OCO4)o2)CC1,46%[0.594 µM]
O=C(NCCCN1CCOCC1)c1ccc(N2CC3CC(C2)[C@H]2CCCC(=O)N2C3)nc1 (some centres undefined),-30%
CCN1C(=O)Cc2ccccc2C1C(=O)NCc1ccc(OC(C)C)cc1 (centres undefined),-19%
COc1ccc(-c2cnc3[nH]cc(CC(=O)Nc4cccnc4)c3c2)cc1,i
O=C(NC1CCN(c2cc(-c3ccc(Cl)cc3)[nH]n2)C1)c1ccncc1 (centres undefined),i
Cc1cc(N2CCN(Cc3nc(-c4cccc(Cl)c4)no3)CC2)cc(C)n1,10µM*
CCn1cc(S(=O)(=O)c2ccc(C)cc2C)c(=O)c2cc(F)c(N3CCCCC3)cc21,11µM*
COc1ccccc1NC(=O)C1c2ccccc2C(=O)N(Cc2ccccc2)C12CCCC2 (centres undefined),11µM*
CCC(CC)C(=O)N1C[C@@H](CO)[C@H](c2nc(-c3ccncc3)no2)C1,23%
COCCOC1CN(C2CCN(Cc3ccc(C)o3)CC2)C12CCCCC2 (centres undefined),5µM*
CCN(CC)CCNC(=O)C1CCCN(c2nnc(C)c3c(C)n(-c4ccc(Cl)cc4)nc23)C1 (centres undefined),11µM*
Cc1ccc(NCc2cccn2-c2nnc(N3CCC(C(=O)NCc4ccccc4C)CC3)s2)cc1,i
Cc1cc(NC(=O)c2cc(Cl)ccc2Cl)ccc1-c1cc2ccccc2oc1=O,11µM*
COCCNC(=O)[C@@H]1CCC[C@@H](NC(=O)c2ccc(Cl)cc2)CN(C)C(=O)C1,-22%[44.1 µM]
O=C(c1ccccc1)N1C[C@@H](CO)[C@H](c2nc(-c3cccnc3)no2)C1,-35%
CCNC(=O)N1CC(N(CC)C2CCOCC2)C1,20%
NS(=O)(=O)c1ccc(C(=O)N[C@H](c2cccs2)C2CC(O)C2)cc1 (some centres undefined),-4%
CCc1ccccc1NC(=O)Nc1cc(C(=O)NCc2ccccc2OC)ccc1N1CCCC1,-5%
COc1ccc(N2C(=O)CS(=O)(=O)C23C(=O)N(Cc2ccccc2)c2ccccc23)cc1 (centres undefined),-23%
Cc1nc2n(n1)C(C(=O)Nc1ccccc1)CC(=O)N2 (centres undefined),-1%
CN(C)C1(Cc2cc(COc3ccccc3)on2)COC1,0%[44.1 µM]
CC(=O)c1cc(CN2CCC(CO)(Cc3ccccc3Cl)CC2)cs1,-11%
SMILES,Pf Dd2 growth
O=C(CC1=C2CCCCC2NC1=O)Nc1cccc(F)c1 (centres undefined),5%
CNC(=O)c1ccc(CN2CCCC(CCc3ccccc3C(F)(F)F)C2)o1 (centres undefined),7.9µM*
CC(Sc1cn(CCNC(=O)c2ccccc2F)c2ccccc12)c1ccccc1 (centres undefined),-20%
Cc1ccc(C(=O)N2CCC(C(NC(=O)C(C)C)C(=O)NCC(C)C)CC2)cc1 (centres undefined),i
Cc1ccc(OC2CN(C(=O)c3ccc(F)cc3)C2)cc1C,-30%[44.1 µM]
Cc1ccc(NC(=O)N[C@@H]2C=C(C(=O)N[C@@H](Cc3cccs3)C(N)=O)C[C@@H](O)[C@@H]2O)cc1,-3%
CN(C)CCN(C)Cc1cn(Cc2ccccc2)nc1-c1ccc2c(c1)OCO2,10µM*
CCN(CC)c1cc2c(cc1F)c(=O)c(S(=O)(=O)c1cccc(C)c1)cn2C,9%
COCc1nnc2n1CCC(NC(=O)CCCc1c[nH]c3ccccc13)CC2 (centres undefined),12%
COCCNC(=O)C(=O)NCC(c1cccnc1)N1CCN(c2ccccc2F)CC1 (centres undefined),55%[0.594 µM]
COCCCNC(=O)C1Cn2cccc2C(=O)N1Cc1ccccc1 (centres undefined),21%
CC(=O)Nc1cc(-c2cc(C(=O)NCc3cc(C)on3)c3c(c2)N(C)CCO3)ccn1,7.9µM*
COc1ccc(-c2cc(N3CCCN(C(=O)c4ccccc4)CC3)n[nH]2)cc1,-1%
CCC1CN(Cc2nc(CCOC)no2)CCC(=O)N1Cc1ccccc1 (centres undefined),-4%
O=C(CCCc1ccccc1)N1CCN(c2cc(-c3ccccc3)[nH]n2)CC1,i

# Source: PubChem BioAssay (National Center for Advancing Translational Sciences (NCATS))
